Measurements: PubChem BioAssay (EPA / NIEHS)
Activity calls are given as the source filed them. Rule for the calls: active = hit-call score of the fitted dose curve at least 0.9, where 1 is the maximum; inactive = score below 0.9.

read-out: CYP3A5 (gene 1577); test: LTEA_HepaRG_CYP3A5: Life Technologies and Expression Analysis (LTEA) Assay for CYP3A5 using HepaRG (AID 2283493); conditions: mRNA level, 48 h; actives raise or lower the signal
Procedure, shortened: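 qRT-PCR read-out: CYP3A5 transcript in HepaRG lysates, housekeeping-normalized (ACTB/GAPDH/POLR2A), fitted bidirectionally against 0.5% DMSO baseline. Exposure 48 h, eight half-log concentrations up to 100 uM, duplicates.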

SMILES	outcome	AC50
O=C1c2ccccc2C(=O)N1CCc1noc(-c2ccc(CN3CCCCCC3)s2)n1	inactive	
CC(C)(C)c1cc(/C=C2\SC(N)=NC2=O)cc(C(C)(C)C)c1O		93.5 µM (active)
CCCCOC(=O)c1ccc(O)cc1	inactive	
O=c1c(-c2ccc(O)cc2)coc2cc(O)cc(O)c12	inactive	
O=C(O)c1ccccc1C(=O)OCc1ccccc1	inactive	
CCN(Cc1cccc(S(=O)(=O)O)c1)c1ccc(C(=C2C=CC(=[N+](CC)Cc3cccc(S(=O)(=O)O)c3)C=C2)c2ccccc2S(=O)(=O)[O-])cc1	inactive	
O=CCCCC=O	inactive	
c1ccc2ccccc2c1	inactive	
O=C=NCCCCCCN=C=O	inactive	
OC12N=C(c3ccccc3)SC1Cc1cc(Cl)ccc12 (centres undefined)		8.12 µM (active)
Clc1ccccc1C(c1ccccc1)(c1ccccc1)n1ccnc1	inactive	
CCCC(=O)OCCC(C)C	inactive	
CC(=O)N1CCN(c2ccc(OC[C@H]3CO[C@](Cn4ccnc4)(c4ccc(Cl)cc4Cl)O3)cc2)CC1		50 µM (active)
Cc1cn([C@H]2C[C@H](N=[N+]=[N-])[C@@H](CO)O2)c(=O)[nH]c1=O	inactive	
c1ccc(C[n+]2cccc3ccccc32)cc1	inactive	
Cc1oc2c(NC(=O)c3c(Cl)cccc3Cl)cccc2c1C(C)(C)O	inactive	
CC/C(=C(/CC)c1ccc(O)cc1)c1ccc(O)cc1		50 µM (active)
CC(C)(c1cc(Br)c(O)c(Br)c1)c1cc(Br)c(O)c(Br)c1	inactive	

SMILES	outcome	AC50
NCc1cccc(C2CCN(C(=O)c3ccc(C#Cc4ccccc4F)o3)CC2)c1		81.1 µM (active)
O=C(O)Cn1c(=O)n(Cc2ccc(Br)cc2F)c(=O)c2ccc(Cl)cc21	inactive	
CC1=CC(=O)/C(=C(/C)O)C(=O)O1	inactive	
O=C(O)c1ccccc1-n1cc(C(=O)O)c(=O)c2cc(Nc3c(F)cc(F)cc3Cl)c(Cl)cc21	inactive	
CN1C(=O)CC[C@H]1c1cccnc1	inactive	
Oc1ccccc1	inactive	
CN(C)c1ccc(C(=C2C=CC(=[N+](C)C)C=C2)c2ccc(N(C)C)cc2)cc1		24.6 µM (active)
O=C(OCCCCCCOC(=O)c1ccccc1)c1ccccc1	inactive	
O=c1ccc2ccccc2o1	inactive	
CCCCOC(=O)CC(CC(=O)OCCCC)(OC(C)=O)C(=O)OCCCC	inactive	
O=C(Nc1ccc(Cl)cc1)Nc1ccc(Cl)c(Cl)c1	inactive	
CC(O)CC(C)(C)O (centres undefined)	inactive	
CCCCCCCCOC(=O)c1cc(O)c(O)c(O)c1	inactive	
CC[C@H](NC(=O)c1cc(F)ccc1NS(=O)(=O)c1cccc2cccnc12)c1ccccc1	inactive	
CN(C)C(=O)C1(N2CCCCC2)CCN(CC[C@@]2(c3ccc(Cl)c(Cl)c3)CN(C(=O)c3ccccc3)CCO2)CC1	inactive	
CC1(C)NC(=O)N(c2ccc([N+](=O)[O-])c(C(F)(F)F)c2)C1=O		32.3 µM (active)
CCCCCCCCCCCC[N+](C)(C)C		86.6 µM (active)
Cc1ccc2oc(CN(Cc3ccccc3)C(=O)Nc3c(F)cc(F)cc3F)c(-c3ccc(Cl)cc3)c2c1	inactive	

read-out: Fatty Acid-Binding Protein 1 (FABP1), FABP1 (gene 2168); test: LTEA_HepaRG_FABP1: Life Technologies and Expression Analysis (LTEA) Assay for Fatty Acid-Binding Protein 1 (FABP1) using HepaRG (AID 2283494); conditions: mRNA level, 48 h; actives raise or lower the signal
Procedure, shortened: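 qRT-PCR readout of FABP1 transcript (normalized to three housekeeping genes) after 48 h chemical exposure of HepaRG cells; eight concentrations, half-log steps, max 100 uM, 0.5% DMSO vehicle; gain or loss fitted relative to DMSO baseline.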

SMILES	outcome	AC50
O=C1c2ccccc2C(=O)N1CCc1noc(-c2ccc(CN3CCCCCC3)s2)n1	inactive	
CC(C)(C)c1cc(/C=C2\SC(N)=NC2=O)cc(C(C)(C)C)c1O		14.8 µM (active)
CCCCOC(=O)c1ccc(O)cc1	inactive	
O=c1c(-c2ccc(O)cc2)coc2cc(O)cc(O)c12	inactive	
O=C(O)c1ccccc1C(=O)OCc1ccccc1		28.1 µM (active)
CCN(Cc1cccc(S(=O)(=O)O)c1)c1ccc(C(=C2C=CC(=[N+](CC)Cc3cccc(S(=O)(=O)O)c3)C=C2)c2ccccc2S(=O)(=O)[O-])cc1	inactive	
O=CCCCC=O	inactive	
c1ccc2ccccc2c1	inactive	
O=C=NCCCCCCN=C=O	inactive	
CO[C@H]1/C=C/O[C@@]2(C)Oc3c(C)c(O)c4c(O)c(c(/C=N/N5CCN(C)CC5)c(O)c4c3C2=O)NC(=O)/C(C)=C\C=C\[C@H](C)[C@H](O)[C@@H](C)[C@@H](O)[C@@H](C)[C@H](OC(C)=O)[C@@H]1C		0.486 µM (active)
OC12N=C(c3ccccc3)SC1Cc1cc(Cl)ccc12 (centres undefined)		34.4 µM (active)
Clc1ccccc1C(c1ccccc1)(c1ccccc1)n1ccnc1		18.1 µM (active)
CCCC(=O)OCCC(C)C	inactive	
CC(=O)N1CCN(c2ccc(OC[C@H]3CO[C@](Cn4ccnc4)(c4ccc(Cl)cc4Cl)O3)cc2)CC1		12.7 µM (active)
Cc1cn([C@H]2C[C@H](N=[N+]=[N-])[C@@H](CO)O2)c(=O)[nH]c1=O	inactive	
c1ccc(C[n+]2cccc3ccccc32)cc1		31.7 µM (active)
Cc1oc2c(NC(=O)c3c(Cl)cccc3Cl)cccc2c1C(C)(C)O		62.1 µM (active)
CC/C(=C(/CC)c1ccc(O)cc1)c1ccc(O)cc1		94.1 µM (active)
CC(C)(c1cc(Br)c(O)c(Br)c1)c1cc(Br)c(O)c(Br)c1	inactive	

SMILES	outcome	AC50
NCc1cccc(C2CCN(C(=O)c3ccc(C#Cc4ccccc4F)o3)CC2)c1	inactive	
C[C@]12CC[C@@H]3c4ccc(O)cc4CC[C@H]3[C@@H]1CCC2=O		30.8 µM (active)
O=C(O)Cn1c(=O)n(Cc2ccc(Br)cc2F)c(=O)c2ccc(Cl)cc21	inactive	
CC1=CC(=O)/C(=C(/C)O)C(=O)O1	inactive	
O=C(O)c1ccccc1-n1cc(C(=O)O)c(=O)c2cc(Nc3c(F)cc(F)cc3Cl)c(Cl)cc21	inactive	
CN1C(=O)CC[C@H]1c1cccnc1	inactive	
Oc1ccccc1	inactive	
CN(C)c1ccc(C(=C2C=CC(=[N+](C)C)C=C2)c2ccc(N(C)C)cc2)cc1		2.76 µM (active)
O=C(OCCCCCCOC(=O)c1ccccc1)c1ccccc1	inactive	
O=c1ccc2ccccc2o1		36.8 µM (active)
CCCCOC(=O)CC(CC(=O)OCCCC)(OC(C)=O)C(=O)OCCCC	inactive	
O=C(Nc1ccc(Cl)cc1)Nc1ccc(Cl)c(Cl)c1		16.7 µM (active)
CC(O)CC(C)(C)O (centres undefined)	inactive	
CCCCCCCCOC(=O)c1cc(O)c(O)c(O)c1	inactive	
CC[C@H](NC(=O)c1cc(F)ccc1NS(=O)(=O)c1cccc2cccnc12)c1ccccc1		32.3 µM (active)
CN(C)C(=O)C1(N2CCCCC2)CCN(CC[C@@]2(c3ccc(Cl)c(Cl)c3)CN(C(=O)c3ccccc3)CCO2)CC1		17 µM (active)
CC1(C)NC(=O)N(c2ccc([N+](=O)[O-])c(C(F)(F)F)c2)C1=O		66.7 µM (active)
CCCCCCCCCCCC[N+](C)(C)C		93.9 µM (active)
Cc1ccc2oc(CN(Cc3ccccc3)C(=O)Nc3c(F)cc(F)cc3F)c(-c3ccc(Cl)cc3)c2c1		13 µM (active)
